# Measurements from PubChem BioAssay AID743185 (Broad Institute, 2013).
# Active and inactive are the calls of the source.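 Rule for the calls: active = ATP loss in HepG2 cells with fitted half-maximal concentration at most twice the top tested dose; inconclusive = flat curve showing moderate loss, or a poor fit; inactive = opposite effect, flat near zero, or weaker potency.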
# Assay: viability loss in HepG2 cells – cell-based, luminescence, dry powder, set 5, cytotoxicity control, dose response (AID 743185)
# Conditions: ATP luminescence (CellTiter-Glo), 72 h; series mostly up to 26 µM
row,SMILES,outcome
1,O=C(N/N=C/c1c[nH]c2ccccc12)c1cccs1,inactive
2,CSc1ccc(/C=N/NC(=O)c2ccc3nc[nH]c3c2)cc1,inactive
